From PubChem
A selection: hits, their analogues and other compounds. The true share with any hit is near 2.1%.
TDP43 rescue: qHTS of TDP-43 Inhibitors; TDP-43 expressing yeast growth rescue, BacTiter-Glo, 24 h; Potency, µM (doses to about 46.1 µM), usual class: activators; 1.8% of 410,000 active; AID 652104, 2013; note: nearly all actives have a fitted effect of over 50% in size
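Yeast cells expressing TDP-43 under galactose induction are exposed to compounds for 24 hr at 30 deg C. BacTiter-Glo luminescence measures growth, so protective compounds score as activators.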
FUS yeast rescue: qHTS for Suppressors of FUS Proteinopathy: Primary screen using FUS-linked yeast assay; S. cerevisiae FUS-expressing, growth rescue, OD600, 24 h; Potency, µM (highest dose often 76.6 µM), actives largely listed as activators; 0.24% of 390,000 active; AID 1347120, 2019; note: nearly all actives have a fitted effect of over 55% in size
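Galactose (2%) drives FUS expression in yeast precultured in raffinose; seeding density OD 0.005. Test compounds incubated 24hr at 30C and 99% humidity before absorbance at 600 nm was measured.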
aSyn rescue: qHTS of alpha-syn Inhibitors. Yeast expressing alpha-synuclein, growth rescue, BacTiter-Glo, 24 h. Potency, µM (series often up to 46.1 µM), hits mostly activators. 0.14% of 370,000 active; note: nearly all actives have a fitted effect of over 65% in size
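Galactose-induced alpha-syn yeast (OD600=0.02, raffinose-pregrown) + pinned cpd, 24 hr, 30 deg C; growth by BacTiter-Glo luminescence. Growth restoration scores as activation.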
Abeta rescue: qHTS for compounds that reverse cellular toxicity of Amyloid beta (A-beta) peptide in yeast: Primary Screen; yeast expressing A-beta42, growth rescue, OD600, 48 h; response scale: 0% DMSO, 100% iron-clioquinol control; Potency, µM (titrated, usually from 46.1 µM), actives largely listed as activators; 0.063% of 410,000 active; note: nearly all actives have a fitted effect of over 55% in size
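Growth rescue measured by 600 nm absorbance after 48 h yeast culture at 30 C with compound. Values normalized between DMSO and an equimolar ferric chloride plus clioquinol control.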
A number is an active result; . = inactive; ? = inconclusive; / = not tested or not shown; [ ] = dose if it differs, or a comment. Calls come from the whole dose curve; as a rule, active = well fitted curve in the direction sought with a large enough effect; inconclusive = small, poorly fitted or top-dose-only effect, or another doubt; inactive = no such curve, though single readings can be large; an effect the other way counts as inactive or inconclusive.

SMILES | TDP43 rescue | FUS yeast rescue | aSyn rescue | Abeta rescue
CCOc1ccc(N2C(=O)/C(=C\c3ccccc3OC)S(=O)(=O)C2c2cccc([N+](=O)[O-])c2)cc1 (stereo not drawn) | 11.2µM | . | . | .
C=CCC[C@@H](CCCCC)OC(=O)/C=C/[C@H](O)[C@@H](O)C[C@H](O)CC=C | . | ? | 20µM | .
Cc1nc2ncnn2c(C)c1CCC(=O)N1CCN(c2ccccc2)CC1 | . | . | / | .
O=C(NCC(c1cccs1)S(=O)(=O)c1cccs1)c1cccc(F)c1 (stereo not drawn) | . | . | / | .
CC1(C(=O)Nc2ccc3c(c2)OCO3)CCN1C(=O)C1(c2ccc(Cl)cc2)CC1 (stereo not drawn) | . | ? | . | .
O=C(OCc1cc(Cl)cc2c1OCOC2)c1cccnc1Cl | ? | . | 16µM | .
COc1ccc(Cl)cc1NC(=O)CSc1nc(=O)n(Cc2ccco2)c2c1CCC2 | ? | ? | / | .
Cc1ccc(-n2c(=O)c3cccnc3n2CC(=O)Nc2ccc(Br)cc2)cc1C | . | . | / | .
COc1ccc(NC(=O)c2cc3ccccc3o2)cc1OC | 13µM | . | . | .
Cc1cc(C)c([N+](=O)[O-])cc1-c1ccc(/C=N/c2c(-c3ccco3)nc3ccccn23)o1 | 14.1µM | . | . | .
O=C(c1cnn(-c2ccc(F)cc2)c1-n1cccc1)N1CCN(c2ccc(Cl)cc2)CC1 | . | . | . | .
COc1ccc(CNC(=O)Cn2ncn3nc(-c4cccs4)cc3c2=O)cc1 | . | . | / | .
CCN(C(=O)C1CCN(c2nc(-c3ccc(OC)cc3)no2)CC1)c1ccccc1 | ? | ? | . | .
O=C(NNC(=O)c1ccccn1)c1ccc(OC(F)F)cc1 | 31.6µM | . | ? | .
COc1ccc(OCC(O)COc2ccc(C(=O)O)cc2)cc1 (stereo not drawn) | / | . | / | .
NNC(=S)Nc1ccc(Cl)cc1 | . | . | . | ?
O=[N+]([O-])c1ccc(Nc2ccccc2F)nc1 | 17.8µM | . | . | .
COc1ccccc1NC1=C(Cl)C(=O)N(c2ccccc2)C1=O | 6.31µM | / | . | .
Clc1ccc(-c2nc3c4cnn(-c5ccccc5Br)c4ncn3n2)c(Cl)c1 | ? | . | / | .
O=C(Nc1ccccc1)N1CCC(c2ccccc2)C1 (stereo not drawn) | . | . | . | .
Cc1nc(Nc2ccccc2)sc1C(=O)c1ccccc1 | .[1.82 µM] | . | . | .
CCc1ccccc1N(C)C(=O)C1CCCN(c2ncnc3c2nc2n3CCCCC2)C1 (stereo not drawn) | 11.2µM | . | / | .
CC(=O)NC(c1cccc(F)c1)c1nc(-c2cccc(C(C)C)c2)cs1 (stereo not drawn) | 25µM | ? | ? | .
O=C(CCCc1nc(-c2ccc(Cl)cc2)no1)Nc1cccnc1 | 15.8µM | . | ? | .
COc1ccc(C(=O)Nc2ccccc2N2CCCCC2)cc1[N+](=O)[O-] | 17.8µM | . | . | .
SMILES | TDP43 rescue | FUS yeast rescue | aSyn rescue | Abeta rescue
Cc1ccc(N(C)S(=O)(=O)c2ccc(-c3coc(C)n3)cc2)cc1 | . | . | . | .
CCN1CCN(Cc2ccc(NC(=O)c3cc(NC(=O)c4ccc5n[nH]nc5c4)cc(OC)c3)cc2C(F)(F)F)CC1 | . | . | . | .
Cc1ccc2cc(C3C(C#N)=C(N)Oc4c3ccc3cccnc43)c(=O)[nH]c2c1 (stereo not drawn) | . | 28µM | . | .
O=C1COc2ccccc2N1Cc1c(F)cccc1Cl | 11.2µM | . | . | .
CC(=O)N1N=C(c2ccco2)CC1c1ccc(Br)cc1 (stereo not drawn) | 20µM | . | . | .
O=C(Cn1c(=O)n(-c2ccc(Cl)cc2)c(=O)c2sc3ccccc3c21)NC1CCCC1 | . | . | / | .
Cc1ccc(C)c(CSc2nc3ccncc3n2CC(=O)Nc2ccc(N(C)C)cc2)c1 | . | . | / | .
O=C(O)c1cccc2c1C(=O)N(CC1CCCO1)C2 (stereo not drawn) | .[9.22 µM] | . | . | .
COc1ccc(CSc2ccc(-c3nc4ccccn4c3NCc3ccccc3)cc2OC)cc1 | 35.5µM | ? | . | .
N#Cc1nc(-c2ccc(COc3ccc(Cl)cc3)o2)oc1N1CCC(C(N)=O)CC1 | . | . | / | .
Cc1cc(C)c(S(=O)(=O)NC2CC3CCC2C3)c(C)c1 (stereo not drawn) | 13µM | . | . | .
